Source: PubChem
In the library only some 1.8% were active in any assay of this set; here they are far more common.
Beta cell apopt – beta cell apoptosis inhibition. INS-1E cytokine-induced death, ATP luminescence, 48 h; percent of positive-control rescue, neutral wells zero. protection from apoptosis, % (no concentration beside the values). hit rate 0.8% among 300,000. AID 435005;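 active = Every replicate reaches about 75%, or at least half do and their mean reaches it too, limit read from the data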;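 note: 0% = cytokine-treated negative control wells and 100% = positive control rescue; higher means more ATP so stronger rescue from cytokine killing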
697 NFkB inh – inhibitors of the PMA/ionomycin-induced NF-kB reporter in 697 B cells. hit rate 0.33% among 330,000. inhibition, % at 4 µM. 697 B-cell NF-kB luciferase reporter, 16 h; in the data active = inhibition above about 35%
Gli-Sufu antag – antagonists of Gli-Sufu signaling | inhibition, % at 5 µM | AID 588413 | hit rate 0.74% among 340,000 | Sufu-KO-LIGHT fibroblasts, Gli luciferase reporter luminescence;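 active = inhibition above about 55%, limit read from the data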;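 note: 0% = DMSO-treated cells and 100% = wells with medium but no cells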
Jurkat NFkB inh – inhibitors of the PMA/ionomycin-induced NF-kB reporter in Jurkat cells; PMA/ionomycin-induced NF-kB luciferase reporter, luminescence; inhibition, % at 4 µM; hit rate 0.53% among 330,000; AID 435003; in the data active = inhibition above about 50%
* hit, by the source's call; / = no result given.

SMILES | Beta cell apopt | 697 NFkB inh | Gli-Sufu antag | Jurkat NFkB inh
COc1cc2c(cc1OC)C(c1cccc(Br)c1)CC(=O)N2 (configuration not stated) | -7 | -13 | 5 | -14
CCN(CC)c1ccc(/C=N/NC(=O)c2ccco2)c(O)c1 | 93* | -182 | -4 | 36
CCCCC[n+]1ccn(C2=C([O-])c3ccccc3C(=O)/C2=N\S(=O)(=O)c2ccc(Cl)cc2)c1 | 109* | 12 | -11 | 10
CC(=O)NCc1ccc(-c2nc3ccccc3s2)cc1 | 5 | -174 | -87 | -148
COC(=O)c1sc(NC(=O)CSc2nnc(Cn3nnc4ccccc43)n2C)nc1C | 0 | 7 | 4 | -10
COc1ccc(/C=C2\SC(N3CCCCC3)=NC2=O)cc1OC | 0 | -1 | -1 | -13
COc1cccc(C(=O)N/N=C(/c2ccccc2)c2ccccn2)c1 | 101* | -44 | 81* | 27
FC(F)(F)c1cnc(NNC(=S)Nc2ccccc2Cl)c(Cl)c1 | 112* | -28 | 26 | -3
Cc1ccccc1OCC(=O)N/N=C/c1ccc(N2CCOCC2)o1 | -5 | 17 | -3 | 11
CC(=O)Nc1ccc2nc(NC(=O)c3cccs3)sc2c1 | 9 | -147 | -64 | -96
O=C1N(CN2CCN(c3cccc(Cl)c3)CC2)c2ccccc2C12OCCCO2 | 1 | 13 | 4 | -2
COc1ccc(C2CC(O)(c3ccccc3)Oc3cc(OC)c(OC)c(OC)c32)cc1 (configuration not stated) | -2 | 7 | -2 | 5
CC(=O)c1ccc(N2CCN(S(=O)(=O)c3ccc4c(c3)CC(C)N4C(C)=O)CC2)cc1 (configuration not stated) | 91* | -4 | 57* | 38
CCc1ccc(C2=NNC(=Nc3cccc(S(=O)(=O)N(C)C)c3)SC2)cc1 | 120* | -26 | 26 | 2
Oc1ccc(CNc2ccc(F)cc2)c2cccnc12 | 92* | -67 | 0 | 14
CCC(=O)NC(c1ccc(Cl)cc1Cl)c1ccc2cccnc2c1O (configuration not stated) | 104* | -99 | 89* | 37
COc1cc(C(=O)OCC(=O)NCc2ccccc2)cc(NC(=O)c2ccco2)c1OC | -6 | 1 | -8 | 7
O=C(CNC(=O)c1cccc(F)c1)N/N=C/c1cc(Br)ccc1OC(=O)/C=C/c1ccco1 | / | / | -1 | /
Cc1[nH]c2ccccc2c1/C=C/c1cc[n+](C)cc1 | / | / | 20 | /
O=C1/C(=N\S(=O)(=O)c2cccs2)C([n+]2ccccc2)=C([O-])c2ccccc21 | 97* | -43 | 23 | 8
N=c1c2c(-c3ccccc3)c(-c3ccccc3)n(Cc3ccco3)c2ncn1Cc1ccccc1 | 91* | -1 | 6 | 25
Cc1oc2c(c1C(=O)c1ccccc1)C(=O)C(=O)c1ccccc1-2 | 104* | 2 | 6 | -25
Cc1ccc(S(=O)(=O)N(CCC(=O)NCc2ccccc2F)c2ccccc2)cc1 | -1 | -15 | 3 | -4
Cc1cccc(C)c1NC(=O)C1C2C=CC(C2)C1C(=O)O (configuration not stated) | -7 | -7 | 17 | 3
Cc1nn(CC(=O)NCc2ccc(Cl)cc2)c(C)c1[N+](=O)[O-] | -2 | -27 | 5 | -4
SMILES | Beta cell apopt | 697 NFkB inh | Gli-Sufu antag | Jurkat NFkB inh
CCN(Cc1ccccc1)C(c1cccs1)c1nnnn1C1CCCCC1 (configuration not stated) | 101* | 4 | 8 | 6
COC(=O)CN1C(=O)COc2ccc(Cl)cc21 | -14 | 21 | 4 | 7
O=C(CSC1=NS(=O)(=O)c2cc(Cl)ccc2N1)Nc1ccccc1F | 1 | 5 | -3 | 9
O=C(C1CCN(c2ncnc3c2nc2n3CCCCC2)CC1)N1CCN(c2cccc(Cl)c2)CC1 | 36 | -91 | 56* | 1
Cc1ccc(S(=O)(=O)N2CCCCC2c2cccnc2)c(C)c1C (configuration not stated) | 98* | -12 | 12 | 0
C/C(=N/Nc1nc(-c2ccccc2)cc(-c2ccc(F)cc2)n1)c1cccc(N)c1 | 79* | -8 | -13 | -26
CN1/C(=C\C(=O)C[n+]2ccc(C(=O)c3ccccc3)cc2)C(C)(C)c2ccccc21 | 103* | 11 | 3 | 30
CCN(CC)S(=O)(=O)c1cc(C)ccc1NC(=S)Nc1cccnc1 | 82* | -10 | 9 | 9
OCCN1CCN(C2Cc3cc(Cl)ccc3Sc3ccc(Cl)cc32)CC1 (configuration not stated) (tested in a mixture with another compound) | 101* | -1 | 4 | 5
CC(C)(C)c1cc[n+](C2=C([O-])c3ccccc3C(=O)/C2=N\S(=O)(=O)c2cccs2)cc1 | 107* | -7 | 4 | 29
Cc1ccc(NC(=O)c2ccc(OC(=O)COc3ccc(Cl)c(C)c3)cc2)cc1 | 3 | -116 | -74 | -91
CC(C)C[C@H](NC(=O)c1nc[nH]c1C(=O)N1CCNCC1)C(=O)OC(C)(C)C | -4 | 4 | -16 | 19
O=C(CCl)Nc1cc(SCC(O)CO)cc([N+](=O)[O-])c1 (configuration not stated) | / | / | 63* | /
Cc1ccc([N+](=O)[O-])cc1S(=O)(=O)Nc1cccc(S(=O)(=O)Nc2ccccc2C(=O)O)c1 | -3 | 11 | -17 | 7
CC1CN(S(=O)(=O)c2ccc(C(=O)NCCCn3ccnc3)cc2)CC(C)O1 (configuration not stated) | 113* | 24 | 15 | -16
Cc1ccc(N(C(=O)CCl)C(C(=O)NC2CCCCC2)c2cccnc2)cc1C (configuration not stated) | 1 | / | 93* | /
O=C(C[n+]1cccc(O)c1)Nc1ccc(Br)cc1 | -1 | -14 | -13 | -16
COC(=O)C1(C)CN(S(=O)(=O)c2ccc(C)cc2)c2cc(OC)ccc2C1=O (configuration not stated) | -6 | 11 | 3 | 7
CCc1ccc(S(=O)(=O)NCc2ccc(N3CCN(C)CC3)cc2)cc1 | -5 | -66 | 3 | -50
O=C(CN1C(=O)NC2(CCCCC2)C1=O)Nc1cc(C(F)(F)F)ccc1N1CCCCC1 | -7 | 12 | 5 | 2
O=c1c2ccccc2nc(/C=C/c2ccc([N+](=O)[O-])o2)n1CCCO | 2 | -3 | 71* | 10
Cc1ccccc1CN1CCN(C(=O)c2ccc(F)cc2)CC1 | -3 | -20 | 4 | -15
O=c1c2cnn(-c3ccccc3)c2nnn1/N=C/c1cccnc1 | -2 | -15 | 8 | -18
Cc1ccc(-n2cccc2C(=S)N=P(N(C)C)(N(C)C)N(C)C)cc1 | 102* | -45 | 26 | 29
CCOC(=O)c1c(C)oc2ccc(NS(=O)(=O)c3ccc4c5c(cccc35)C(=O)N4)cc12 | 6 | -1 | 5 | 12
O=C(COc1ccc(Cl)cc1)Nc1ccc(C(=O)NCc2cccnc2)cc1 | 101* | 17 | 17 | 11
Cc1cccc(C2(c3cccc(C)c3)OC(=O)c3ccccc32)c1 | 124* | -2 | 4 | -2
COc1ccc2nc(C)cc(SCC(=O)N/N=C/c3ccc(O)cc3O)c2c1 | 77* | 1 | -10 | 25
CCC(=O)NC(c1ccc(C)cc1)c1cc([N+](=O)[O-])c2cccnc2c1O (configuration not stated) | 83* | / | -4 | /
CCn1c(SCC(=O)Nc2ccc(Cl)cc2)nc2nc3c(cc2c1=O)CCCC3 | 1 | 1 | 27 | 15
